The source of these data is ChEMBL document CHEMBL4513142, “CO-ADD screening of Indiana University - Purdue University Indianapolis (USA) compounds”.

Where “and” joins values, the source holds several entries; their conditions need not be identical. Equal entries are not always repeated. Potency and affinity values are given separately.

Usually Inhibition stands for the drop in the measured response relative to a control, in per cent.

The subject of the first assay is Staphylococcus aureus. The conditions noted are these: Concentration 32 ug.mL-1; ASSAY_TEST Inhibition of Bacterial Growth; detection method Absorption (OD600); MEDIA CAMHB; plate type 384well; NBS; CORNING #3640; time 18 hr.
On to `CCCNC(=O)C(Cc1ccccc1)NC(=O)c1ccc(F)cc1` (stereo not drawn), for which the Inhibition is recorded as 30.52%.
Same read-out and setting: to `[C-]#[N+]c1ccc(C(=O)NC(Cc2ccc(F)cc2)C(=O)NCCC)cc1` (stereo not drawn) belongs 26.08%; to `[C-]#[N+]c1ccc(C(=O)NC(Cc2ccc(C(F)(F)F)cc2)C(=O)NCCC)cc1` (stereo not drawn), 24.86%.
The same measure, in the same setting: the result for `CCCNC(=O)C(Cc1ccccc1C)NC(=O)c1ccc(C(F)(F)F)cc1` (stereo not drawn) reads 28.42%.
Same read-out and setting: the result for `[C-]#[N+]c1ccc(C(=O)NC(Cc2ccccc2F)C(=O)NCCC)cc1` (stereo not drawn) reads 22.89%.
Consider `[C-]#[N+]c1ccc(C(=O)NC(CC)C(=O)NCCC)cc1` (stereo not drawn), for which the Inhibition was 19.19%.
On the same count and under the same terms, the result for `CCCNC(=O)C(Cc1ccc(F)cc1)NC(=O)c1ccccc1` (stereo not drawn) reads 25.83%; that for `[C-]#[N+]c1ccc(C(=O)NC(CC=C)C(=O)NCCC)cc1` (stereo not drawn), 14.2%; that for `CCCNC(=O)C(Cc1ccccc1)NC(=O)Cc1ccccc1` (stereo not drawn), 29.57%.
Same read-out and setting: to `[C-]#[N+]c1ccc(C(=O)NC(CC#C)C(=O)NCCC)cc1` (stereo not drawn) belongs 27.84%.

Still in this assay, the particulars now being: Concentration 32 ug.mL-1; ASSAY_TEST Inhibition of Bacterial Growth; detection method Absorption (OD600); MEDIA CAMHB; plate type 384well; NBS; CORNING #3640; time 18 hr, 32 ug/mL.
`NC(Cc1ccccc1F)C(=O)O.O=C(O)C(F)(F)F` (stereo not drawn): the Inhibition is 11.55% and 11.5%.
Take `COc1cc(C(=O)N[C@@H](CC(C)C)C(=O)O)ccc1O`: the Inhibition was 20.35% and 19.19%.
Same read-out and setting: to `Cc1ccc(C(=O)NC(Cc2cc(F)c(F)cc2F)C(=O)O)cc1` (stereo not drawn) belongs 24.46% and 19.13%; to `CC(C)C[C@H](NC(=O)c1cccnc1)C(N)=O`, 11.42% and -3.35%.
Same read-out and setting: the result for `O=C(N[C@@H](Cc1ccccc1)C(=O)O)C1CCCCC1` reads 12.87% and 13.13%.
The same measure, in the same setting: the result for `NC(Cc1ccccc1I)C(=O)O.O=C(O)C(F)(F)F` (stereo not drawn) reads 9.99% and 15.72%.
For `NC(=O)[C@@H]1CCCN1C(=O)c1ccccn1`, the Inhibition was 30.13% and 31.7%.
The same measure, in the same setting: to `NC(=O)[C@H](Cc1ccccc1)NC(=O)c1c(F)c(F)c(F)c(F)c1F` belongs 22.06% and 27.14%; to `NC(=O)[C@H](Cc1ccccc1)NC(=O)c1cccnc1`, 29.26% and 26.43%.
Still for that read-out and setting: to `NC(Cc1ccc(F)cc1)C(=O)O.O=C(O)C(F)(F)F` (stereo not drawn) belongs 15.79% and -3.39%; to `NC(Cc1cccc(F)c1)C(=O)O.O=C(O)C(F)(F)F` (stereo not drawn), 11.07% and 11.98%; to `O=C(Cc1cccc(Br)c1)N[C@@H](Cc1ccccc1)C(=O)O`, 8.37% and -0.37%.
Still for that read-out and setting: the result for `CC(C)[C@H](NC(=O)c1cccc(C(F)(F)F)c1)C(=O)O` reads 19.09% and 11.5%; that for `C[C@H](NC(=O)c1ccccc1Cl)C(=O)O`, 13.46% and 14.36%; that for `O=C(NC(Cc1ccc(Cl)nc1)C(=O)O)c1ccccc1` (stereo not drawn), 22.85% and 23.42%.
`O=C(NC(CCCc1ccccc1)C(=O)O)c1cccc2ccccc12` (stereo not drawn): the Inhibition was 21.08% and 19.14%.
On the same count and under the same terms, the result for `NC(Cc1ccc(F)c(F)c1)C(=O)O.O=C(O)C(F)(F)F` (stereo not drawn) reads 14.42% and 15.4%; that for `Cc1ccc(C(=O)NC(Cc2ccccc2C#N)C(=O)O)cc1` (stereo not drawn), 24.12% and 21.1%.
